Data taken from PubChem BioAssay (Tox21).
Results filed as inconclusive are left out. Where a call stands in place of a potency, no number is given. Unmarked numbers belong to inactive results. The source made the active and inactive calls. Calls follow the shape of the dose curve; as a rule, active = well fitted inhibition curve with a large enough effect in the signal ratio in the repeat runs (not every such curve was filed as active); inconclusive = weak or mixed curves; inactive = flat fitted curve, though single readings scatter; the % refers to the signal ratio.

Biological target: Progesterone receptor (Homo sapiens) (UniProt P06401)
Test: qHTS assay to identify small molecule antagonists of the progesterone receptor (PR) signaling pathway (AID 1346795)
Conditions: PR-UAS-bla HEK293T, beta-lactamase FRET ratio, 16 h; series mostly up to 92.4 µM
Text: National Center for Advancing Translational Sciences [NCATS]
NIH Chemical Genomics Center [NCGC]
U.S. Environmental Protection Agency [EPA]
National Institutes of Environmental Health Sciences [NIEHS]
National Toxicology Program [NTP]
U.S. Food and Drug Administration [FDA]
Progesterone receptor (PR), a nuclear hormone receptor, plays an important role in development, metabolic homeostasis and reproduction. […] Endocrine disrupting chemicals (EDCs) and their interactions with steroid hormone receptors like PR causes disruption of normal endocrine function. To identify the compounds that inhibit PR signaling, a PR-UAS-bla GripTite cell line i.e. PR-UAS-bla HEK293T (Invitrogen, Carlsbad, CA, USA) containing a beta-lactamase reporter gene under the control of an Upstream Activator Sequence (UAS) was used to screen Tox21 10K compound library.
Tox21 Assay Protocol Summary:
PR-UAS-bla HEK293T cells were dispensed at 3,000 cells/4 uL of assay medium containing 2% charcoal stripped FBS per well into black wall/clear-bottom 1536-well plates using a Multidrop Combi (ThermoFisher Scientific, Waltham, MA) dispenser. After the assay plates were incubated at a 37C and 5% CO2 for 6 hr, 23 nL of compounds dissolved in DMSO, positive controls or DMSO only was transferred to the assay plate by a Pintool station (Kalypsys, San Diego, CA), followed by addition of 1 uL (1nM as final concentration) of Promegestone (R5020) in assay medium using a BioRAPTR FRD (Flying Reagent Dispenser, Aurora Discovery, San Diego, CA). The plates were incubated at 37C and 5% CO2 for 16 hr. Then 1 uL of LiveBLAzer B/G FRET substrate was added using a FRD. After the plates were incubated at room temperature for 2 hours, fluorescence intensity was measured by an Envision plate reader (PerkinElmer, Shelton, CT).
Potency is read from the fitted curve at half-maximal effect.

Chain of Progesterone receptor (Homo sapiens) (P06401 whole entry, looked up): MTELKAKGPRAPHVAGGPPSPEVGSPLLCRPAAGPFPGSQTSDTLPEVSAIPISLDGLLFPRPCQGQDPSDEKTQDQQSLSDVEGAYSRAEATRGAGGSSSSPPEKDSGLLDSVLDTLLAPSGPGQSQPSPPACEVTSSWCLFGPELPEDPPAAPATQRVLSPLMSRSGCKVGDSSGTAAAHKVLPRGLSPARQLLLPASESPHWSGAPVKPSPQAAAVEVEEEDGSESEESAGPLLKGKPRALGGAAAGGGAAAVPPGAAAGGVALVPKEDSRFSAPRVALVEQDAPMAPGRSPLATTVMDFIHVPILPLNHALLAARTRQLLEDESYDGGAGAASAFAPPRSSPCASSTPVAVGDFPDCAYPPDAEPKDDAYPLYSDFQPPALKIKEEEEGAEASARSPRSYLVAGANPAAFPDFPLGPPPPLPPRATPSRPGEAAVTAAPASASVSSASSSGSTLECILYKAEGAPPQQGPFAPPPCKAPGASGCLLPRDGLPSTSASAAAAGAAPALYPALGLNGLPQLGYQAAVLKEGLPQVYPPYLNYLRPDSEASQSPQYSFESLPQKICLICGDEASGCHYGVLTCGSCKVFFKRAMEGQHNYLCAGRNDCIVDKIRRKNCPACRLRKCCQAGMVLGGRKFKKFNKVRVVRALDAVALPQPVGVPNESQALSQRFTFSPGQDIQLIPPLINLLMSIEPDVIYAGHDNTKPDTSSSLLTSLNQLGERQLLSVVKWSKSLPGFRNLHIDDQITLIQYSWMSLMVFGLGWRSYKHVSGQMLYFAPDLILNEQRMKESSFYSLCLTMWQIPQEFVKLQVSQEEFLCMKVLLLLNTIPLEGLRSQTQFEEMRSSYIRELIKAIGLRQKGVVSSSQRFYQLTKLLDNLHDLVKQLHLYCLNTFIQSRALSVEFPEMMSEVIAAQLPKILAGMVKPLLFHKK

Q: Which Potency does the source give for `COCCOCC(OC)OC` here?
A: inactive

Q: `[K+]` was tested. Which Potency did it give?
A: inactive

Q: For `CCCC(=O)O[C@]1(C(=O)CC)CC[C@H]2[C@@H]3CCC4=CC(=O)CC[C@]4(C)[C@H]3[C@@H](O)C[C@@]21C`, which Potency is on record?
A: inactive

Q: For `CN1CC(=O)N/C1=N/C(=O)Nc1cccc(Cl)c1`, which Potency is on record?
A: inactive

Q: Which Potency does the source give for `O=CN(CCO)CCO` here?
A: inactive

Q: For `CCCCCC(C)N` (stereo not given), which Potency is on record?
A: inactive

Q: `CC(C)(C)C(=O)c1ccccc1` was tested. Which Potency did it give?
A: inactive

Q: With `CC(C)(C)c1ccc(-c2ccc(C(C)(C)C)cc2)cc1` as the molecule, how does the Potency read?
A: inactive

Q: `CCOc1ccccc1OCC` was tested. Which Potency did it give?
A: inactive

Q: How did the Potency turn out when `Cc1onc(-c2c(Cl)cccc2Cl)c1C(=O)Cl` was run?
A: inactive

Q: `CN(C)C(=O)Oc1cccc([N+](C)(C)C)c1` was tested. Which Potency did it give?
A: inactive

Q: How did the activity change, negative = inhibition turn out when `NC(N)=NCCN1CCCCCCC1` was run?
A: 0.475% [at 0.348 µM]

Q: `NS(=O)(=O)Cc1noc2ccccc12` was tested. Which Potency did it give?
A: inactive

Q: With `Clc1cc(Cl)cc(Cl)c1` as the molecule, how does the Potency read?
A: inactive

Q: How did the activity change, negative = inhibition turn out when `CCN[C@@H]1C[C@H](N)[C@@H](OC2OC(CN)=CCC2N)[C@H](O)[C@H]1O[C@H]1OC[C@](C)(O)[C@H](NC)[C@H]1O` (stereo not given in full) was run?
A: 9.29% [at 0.348 µM]

Q: How did the Potency turn out when `NC(=O)NC1N=C([O][Al])NC1=O` (stereo not given) was run?
A: inactive

Q: With `CC(COc1ccccc1)NN` (stereo not given) as the molecule, how does the Potency read?
A: inactive

Q: Which Potency does the source give for `C[C@H]1C[C@H]2[C@@H]3CCC4=CC(=O)C=C[C@]4(C)[C@H]3C(=O)C[C@]2(C)[C@@]1(O)C(=O)CO` here?
A: inactive

Q: For `O=C(c1ccccc1O)c1ccccc1O`, which Potency is on record?
A: 27 µM (active)

Q: With `O=S(=O)(O)c1cccc2ccccc12` as the molecule, how does the Potency read?
A: inactive

Q: Which Potency does the source give for `O=C1c2ccccc2C(=O)c2cc(O)ccc21` here?
A: inactive

Q: How did the activity change, negative = inhibition turn out when `CCCCCCCCCCOc1cc2c(=O)c(C(=O)OCC)c[nH]c2cc1OCC` was run?
A: -0.779% [at 8.39 µM]

Q: For `CC12CCC(C(=O)C1=O)C2(C)C` (stereo not given), which Potency is on record?
A: inactive

Q: How did the Potency turn out when `CCCCCCC#CC(=O)OC` was run?
A: inactive

Q: `N[C@@H](CCC(=O)O)C(=O)O` was tested. Which Potency did it give?
A: inactive

Q: How did the Potency turn out when `O=C1CCCCCCCCCCCCCCO1` was run?
A: inactive

Q: How did the Potency turn out when `c1ccc(Cc2ccccc2)cc1` was run?
A: inactive

Q: How did the Potency turn out when `C=C(C)C(=O)OCC(O)CO` (stereo not given) was run?
A: inactive

Q: How did the Potency turn out when `CCOC(=O)COC(=O)c1ccccc1C(=O)OCC` was run?
A: inactive

Q: With `Cc1ccc(-c2ccccc2C#N)cc1` as the molecule, how does the Potency read?
A: inactive

Q: For `CCOC(=O)OC(C)OC1=C(C(=O)Nc2ccccn2)N(C)S(=O)(=O)c2ccccc21` (stereo not given), which Potency is on record?
A: inactive

Q: How did the Potency turn out when `CCCCOC(=O)CCC(C)=O` was run?
A: inactive

Q: For `COc1cc2c(cc1OC)-c1cc3ccc(OC)c(OC)c3c[n+]1CC2`, which Potency is on record?
A: inactive

Q: `COC(=O)Nc1ccc(Cl)c(Cl)c1` was tested. Which Potency did it give?
A: 30.5 µM (active)

Q: With `C=C(C)C(=O)OCC1CCCO1` (stereo not given) as the molecule, how does the Potency read?
A: inactive

Q: Which Potency does the source give for `O=[N+]([O-])c1cncn1CCN1CCOCC1` here?
A: inactive

Q: For `Nc1ccn([C@@H]2O[C@H](CO)[C@@H](O)C2O)c(=O)n1` (stereo not given in full), which Potency is on record?
A: inactive

Q: Which Potency does the source give for `Cc1ccc(C(=O)c2ccccc2)cc1` here?
A: inactive

Q: For `CCCn1cc[n+](C)c1C`, which Potency is on record?
A: inactive

Q: `CCCCOCCOC(=O)CCCCCCCCC(=O)OCCOCCCC` was tested. Which Potency did it give?
A: inactive
